Out of some 5,600 compounds screened, about 780 (14%) were called active. Roughly 3% stayed inconclusive and do not appear here. Only a sample is shown. A number with no mark means an inactive call.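 Rule for the calls: active = mean signal decrease across replicates above about 35% based on untreated-well scatter, with enough replicates individually passing (limit read from the data); inconclusive = no rule stated though some were filed; inactive = the rest.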
Experiment: cytotoxicity in mouse NIH/3T3 fibroblasts, confirmation, cytotoxicity control for T. cruzi proliferation inhibitor project, cell-based, cherry-pick, single point (AID 651742);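 note: 0% = median of neutral control wells and 100% = median of positive control wells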
Details: NIH/3T3 viability, CellTiter-Glo ATP luminescence, 90 h; at 8.35 µM; hits give high values

SMILES | cytotoxicity (signal decrease)
CC(=O)N1[C@H](CNC(=O)C2CC2)[C@@H](c2ccc(-c3cccc(F)c3)cc2)[C@@H]1CO | 3.63%
Cc1noc(C)c1S(=O)(=O)Nc1ccc2c(c1)C(=O)N([C@@H](C)CO)C[C@H](C)[C@@H](CN(C)C(=O)Nc1cccc3ccccc13)OCCCC[C@H](C)O2 | 7.99%
C[C@@H]1CN([C@@H](C)CO)C(=O)c2cc(NC(=O)Cc3ccccc3)ccc2O[C@@H]1CN(C)Cc1ccc(Oc2ccccc2)cc1 | 27.9%
C[C@H]1CN([C@@H](C)CO)C(=O)Cc2cc(NC(=O)Cc3cn(C)c4ccccc34)ccc2O[C@@H]1CN(C)Cc1ccc(C(F)(F)F)cc1 | 7.48%
Cc1cccc(-c2ccc([C@@H]3[C@@H](CO)N4CCCCN(S(=O)(=O)c5cccs5)C[C@H]34)cc2)c1 | 42.5% (active)
C[C@@H]1CN([C@@H](C)CO)C(=O)c2cc(NC(=O)Nc3cccc4ccccc34)ccc2O[C@@H](C)CCCCO[C@H]1CN(C)Cc1ccccc1 | 22.3%
C[C@@H]1CN([C@@H](C)CO)S(=O)(=O)c2ccc(C#Cc3ccccc3)cc2O[C@@H]1CN(C)C(=O)Nc1ccccc1 | 11.7%
C[C@H](CO)N1C[C@H](C)[C@@H](CN(C)S(=O)(=O)c2ccccc2)Oc2ncc(C#Cc3ccccc3F)cc2C1=O | 37.2% (active)
Cc1ccc(-c2cnc3c(c2)C(=O)N([C@@H](C)CO)C[C@@H](C)[C@H](CN(C)Cc2ccccc2F)O3)cc1 | 33%
Cc1ccc(S(=O)(=O)Nc2ccc3c(c2)C(=O)N([C@H](C)CO)C[C@H](C)[C@H](CN(C)C(=O)Nc2ccc(F)cc2)OCCCC[C@H](C)O3)cc1 | -4.04%
C/C=C/c1ccc([C@H]2[C@@H](CNC(C)C)N(c3nc(CC)cs3)[C@H]2CO)cc1 | 7.64%
O=C(c1ccncc1)N1CCCCN2[C@H](CO)[C@H](c3ccc(-c4ccccc4)cc3)[C@H]2C1 | 6.21%
C[C@@H]1CN([C@@H](C)CO)S(=O)(=O)c2ccc(-c3ccncc3)cc2O[C@@H]1CN(C)C(=O)Nc1ccc(F)cc1 | -4.35%
COc1ccc(-c2ccc3c(c2)[C@@H]2[C@@H](CCN2C(=O)Cc2ccccn2)[C@H](CO)N3C)cc1 | 3.57%
O=C(CN1CCOCC1)N1CCCCN2[C@@H](CO)[C@H](c3ccc(-c4ccccc4)cc3)[C@@H]2C1 | 8.85%
O=C(Nc1ccccc1)N1CCCCN2[C@H](CO)[C@@H](c3ccc(C#Cc4ccccn4)cc3)[C@H]2C1 | 1.29%
CC(C)CC#Cc1ccc2c(c1)O[C@H](CN(C)C(=O)C1CC1)[C@@H](C)CN([C@@H](C)CO)S2(=O)=O | 22.1%
C[C@H](CO)N1C[C@H](C)[C@@H](CN(C)S(=O)(=O)c2cccc(F)c2)OCc2ccccc2-c2c(n(C)c3ccccc23)C1=O | -5.9%
CCc1cnc(N2[C@H](C#N)[C@H](c3ccc(C4=CCCC4)cc3)[C@@H]2CO)s1 | 9.56%
C[C@@H]1CN([C@H](C)CO)C(=O)c2cc(C#CC3CCCCC3)cnc2O[C@@H]1CN(C)C(=O)NC1CCCC1 | 26.3%
C[C@H](CO)N1C[C@H](C)[C@H](CN(C)C(=O)C2CCCCC2)Oc2ncc(C#Cc3cccc(F)c3)cc2C1=O | 25.3%
C[C@@H]1CN([C@H](C)CO)C(=O)c2cccc(NC(=O)NC3CCCCC3)c2O[C@H]1CN(C)Cc1ccc(C(F)(F)F)cc1 | -8.62%

SMILES | cytotoxicity (signal decrease)
COc1ccc(S(=O)(=O)Nc2ccc3c(c2)C(=O)N([C@@H](C)CO)C[C@H](C)[C@H](CN(C)Cc2ccc(C(F)(F)F)cc2)O3)cc1 | 3.37%
C[C@@H]1CN([C@H](C)CO)S(=O)(=O)c2ccc(C#Cc3ccncc3)cc2O[C@@H]1CN(C)S(=O)(=O)c1ccc(F)cc1 | 27.1%
C[C@@H]1CN([C@@H](C)CO)S(=O)(=O)c2ccc(/C=C/c3ccccc3)cc2O[C@H]1CN(C)Cc1ccccc1 | 21.8%
O=C(C1CCC1)N1CCCCN2[C@H](CO)[C@H](c3ccc(-c4ccncc4)cc3)[C@@H]2C1 | -4.89%
O=S(=O)(c1ccccc1)N1CC[C@@H]2[C@@H](CO)Nc3ccc(C#Cc4cccc(F)c4)cc3[C@@H]21 | 33%
OC[C@H]1[C@H](c2ccc(-c3cccc(F)c3)cc2)[C@@H]2CN(Cc3cncnc3)CCCCN12 | 13.1%
O=C(C1CCC1)N1CCCCN2[C@H](CO)[C@H](c3ccc(-c4cccc(F)c4)cc3)[C@@H]2C1 | 30.8%
COc1ccc(CN(C)C[C@H]2OCCCC[C@H](C)Oc3ccc(NC(=O)Nc4ccc5c(c4)OCO5)cc3C(=O)N([C@H](C)CO)C[C@@H]2C)cc1 | 45.5% (active)
COc1ccc(S(=O)(=O)N2CCCCN3[C@H](C2)[C@H](c2ccc(C#CCC(C)C)cc2)[C@@H]3CO)cc1 | 20.8%
C[C@H]1CN([C@@H](C)CO)S(=O)(=O)c2ccc(C#Cc3cccc(F)c3)cc2O[C@@H]1CN(C)S(=O)(=O)c1cn(C)cn1 | 44.8% (active)
CCCNC(=O)N(C)C[C@@H]1Oc2ncc(C#Cc3ccccc3F)cc2C(=O)N([C@@H](C)CO)C[C@H]1C | -5.73%
CN(C)C(=O)c1ccc(-c2ccc([C@@H]3[C@H](CO)N4CCCCN(S(C)(=O)=O)C[C@@H]34)cc2)cc1 | 5.37%
C[C@H](CO)N1C[C@H](C)[C@H](CN(C)S(=O)(=O)c2ccccc2)Oc2ncc(-c3cccc(C(F)(F)F)c3)cc2C1=O | 33.1%
C[C@@H]1CCCCO[C@H](CN(C)C(=O)NC2CCCCC2)[C@H](C)CN([C@H](C)CO)C(=O)c2cc(NS(=O)(=O)c3ccc(Cl)cc3)ccc2O1 | -21.2%
C[C@H](CO)N1C[C@H](C)[C@@H](CN(C)C(=O)Nc2ccnc(N3CCOCC3)c2)OCc2ccccc2-c2ccccc2C1=O | 5.45%
CCC(=O)N1CC[C@@H]2[C@@H](CO)N(C)c3ccc(-c4cccc(OC)c4)cc3[C@@H]21 | -4.46%
CC(C)C#Cc1ccc2c(c1)O[C@H](CN(C)Cc1ccccc1)[C@H](C)CN([C@@H](C)CO)S2(=O)=O | 41.7% (active)
Cc1cccc(-c2ccc([C@H]3[C@@H](CO)N4CCCCN(Cc5cncnc5)C[C@H]34)cc2)c1 | 17.8%
C[C@@H]1CN([C@@H](C)CO)C(=O)c2cc(C#Cc3ccccc3)cnc2O[C@H]1CN(C)C(=O)c1ccccn1 | 15.5%
C[C@H](O)C#Cc1ccc([C@H]2[C@H]3CN(S(=O)(=O)Cc4ccccc4)CCCCN3[C@H]2CO)cc1 | 10.3%
Cc1ccccc1-c1ccc([C@H]2[C@H]3CN(S(=O)(=O)c4ccc(F)cc4)CCCCN3[C@H]2CO)cc1 | 12%

From PubChem BioAssay AID651742 (Broad Institute, 2012)
